For some assays here: Measured potencies and affinities stand elsewhere. The source made the active and inactive calls. Unless noted, how the calls were made is not given here.
Key:
[1] = antimalarial activity against Dd2 strain (AID 2302;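 active means growth inhibition above 50% at the single 2 µM test dose, taken to imply half-maximal potency below 2 µM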;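 further: 0% = DMSO untreated growth and 100% = chloroquine plus artemisinin killed control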); conditions: P. falciparum Dd2 in RBCs, LDH growth readout, 72 h; at 2 µM; hits give high values
[2] = human hepatoma cell viability loss – ATP luminescence, cytotoxicity control for P. falciparum antimalarial project, primary screen (AID 2303;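 active means inhibition above 50%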;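 further: 0% = DMSO wells and 100% = digitonin-killed cells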); conditions: HepG2 viability, 24-48 h, at 10 µM, hits give high values
[3] = target: L-lactate dehydrogenase (Plasmodium falciparum (isolate CDC / Honduras)) (UniProt Q27743); assay: PfLDH activity inhibition – cell lysate, 3D7 strain, counter-screen for P. falciparum growth inhibition project (AID 2304);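 further: 0% = vehicle and 100% = reference inhibitor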; conditions: P. falciparum 3D7 crude extract, LDH APAD/NBT absorbance; at 2 µM; hits give high values
[4] = inhibition of 3D7 malaria parasite growth – strain 3D7 (AID 2306);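 further: 0% = DMSO wells and 100% = chloroquine plus artemisinin control wells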; conditions: P. falciparum 3D7 erythrocytic growth, LDH absorbance, 72 h; at 2 µM; hits give high values
[5] = target: Calcium-dependent protein kinase 1 (Plasmodium falciparum (isolate 3D7)) (UniProt P62344); assay: PfCDPK1 kinase inhibitors, biochemical, TCAMS library (AID 1159585; cut-off not given, nearly all actives have IC50 up to about 0.98 µM;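 further: inhibitors leave more ATP so luminescence rises with inhibition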); conditions: recombinant PfCDPK1, Kinase-Glo ATP depletion luminescence
[6] = target: Plasmodium falciparum protein kinase 6 (PK6, PF3D7_1337100) (UniProt Q8IDW1); assay: PfPK6 kinase inhibitors, biochemical, TCAMS library (AID 1159586); conditions: recombinant PfPK6, Kinase-Glo ATP depletion luminescence
[7] = target: Protein kinase 7 (PK7), Plasmodium falciparum 3D7 (PF3D7_0213400) (UniProt Q7YTF7); assay: inhibition of Plasmodium PK7 catalytic activity – biochemical, TCAMS antimalarial set, Kinase-Glo luminescence (AID 1159587); conditions: recombinant PfPK7, Kinase-Glo ATP depletion luminescence
[8] = target: Calcium-dependent protein kinase 4 (Plasmodium falciparum (isolate 3D7)) (UniProt Q8IBS5); assay: PfCDPK4 kinase inhibitors, biochemical, TCAMS library (AID 1159588; cut-off not given, nearly all actives have IC50 up to about 0.91 µM); conditions: recombinant PfCDPK4, Kinase-Glo ATP depletion luminescence
Calcium-dependent protein kinase 4 (Plasmodium falciparum (isolate 3D7)), sequence (Q8IBS5 whole entry, looked up): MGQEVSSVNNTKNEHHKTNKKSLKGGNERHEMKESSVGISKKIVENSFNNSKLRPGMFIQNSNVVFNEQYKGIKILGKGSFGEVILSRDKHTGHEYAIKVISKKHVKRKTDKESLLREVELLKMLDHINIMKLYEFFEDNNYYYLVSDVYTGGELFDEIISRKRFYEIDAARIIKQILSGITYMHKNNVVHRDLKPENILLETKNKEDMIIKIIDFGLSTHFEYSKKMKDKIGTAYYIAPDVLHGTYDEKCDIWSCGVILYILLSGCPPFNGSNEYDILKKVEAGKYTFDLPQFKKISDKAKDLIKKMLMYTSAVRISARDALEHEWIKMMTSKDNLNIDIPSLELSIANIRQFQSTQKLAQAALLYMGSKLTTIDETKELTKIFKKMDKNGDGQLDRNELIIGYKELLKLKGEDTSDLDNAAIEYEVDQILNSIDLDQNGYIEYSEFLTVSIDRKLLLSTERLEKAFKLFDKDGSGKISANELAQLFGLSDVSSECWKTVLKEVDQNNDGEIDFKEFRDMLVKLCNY

L-lactate dehydrogenase (Plasmodium falciparum (isolate CDC / Honduras)), sequence (Q27743 whole entry, looked up): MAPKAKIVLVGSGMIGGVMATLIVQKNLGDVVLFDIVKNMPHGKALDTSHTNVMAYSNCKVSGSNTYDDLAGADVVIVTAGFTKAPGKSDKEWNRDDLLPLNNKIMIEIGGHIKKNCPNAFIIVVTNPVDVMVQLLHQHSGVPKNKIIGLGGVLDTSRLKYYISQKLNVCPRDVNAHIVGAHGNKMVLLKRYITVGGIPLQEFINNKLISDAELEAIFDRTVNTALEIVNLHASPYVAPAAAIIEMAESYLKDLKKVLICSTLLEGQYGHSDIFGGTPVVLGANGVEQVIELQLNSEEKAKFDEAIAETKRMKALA
Calcium-dependent protein kinase 1 (Plasmodium falciparum (isolate 3D7)), sequence (P62344 whole entry, looked up): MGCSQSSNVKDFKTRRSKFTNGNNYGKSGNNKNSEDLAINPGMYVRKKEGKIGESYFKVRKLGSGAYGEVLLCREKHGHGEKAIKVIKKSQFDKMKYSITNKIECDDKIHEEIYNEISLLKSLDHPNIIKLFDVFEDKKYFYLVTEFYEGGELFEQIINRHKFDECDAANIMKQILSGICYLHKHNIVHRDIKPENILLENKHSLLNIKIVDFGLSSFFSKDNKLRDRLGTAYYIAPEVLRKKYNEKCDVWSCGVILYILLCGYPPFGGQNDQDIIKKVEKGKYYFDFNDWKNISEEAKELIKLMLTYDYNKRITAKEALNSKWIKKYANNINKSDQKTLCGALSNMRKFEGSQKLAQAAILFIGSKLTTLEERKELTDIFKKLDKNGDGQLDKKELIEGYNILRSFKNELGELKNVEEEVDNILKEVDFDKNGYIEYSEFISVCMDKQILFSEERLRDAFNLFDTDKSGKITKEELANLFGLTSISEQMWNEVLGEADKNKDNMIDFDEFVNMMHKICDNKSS
Protein kinase 7 (PK7), Plasmodium falciparum 3D7 (PF3D7_0213400), sequence (Q7YTF7 1-343): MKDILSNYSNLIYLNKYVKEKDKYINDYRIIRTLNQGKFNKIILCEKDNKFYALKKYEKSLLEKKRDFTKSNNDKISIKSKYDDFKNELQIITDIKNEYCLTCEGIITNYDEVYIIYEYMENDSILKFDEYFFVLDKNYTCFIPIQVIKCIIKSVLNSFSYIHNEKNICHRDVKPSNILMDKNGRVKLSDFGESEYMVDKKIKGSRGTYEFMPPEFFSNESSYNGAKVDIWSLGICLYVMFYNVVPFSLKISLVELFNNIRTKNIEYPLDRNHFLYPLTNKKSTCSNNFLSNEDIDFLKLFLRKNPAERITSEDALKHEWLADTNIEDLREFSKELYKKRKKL
Plasmodium falciparum protein kinase 6 (PK6, PF3D7_1337100), sequence (Q8IDW1 1-305): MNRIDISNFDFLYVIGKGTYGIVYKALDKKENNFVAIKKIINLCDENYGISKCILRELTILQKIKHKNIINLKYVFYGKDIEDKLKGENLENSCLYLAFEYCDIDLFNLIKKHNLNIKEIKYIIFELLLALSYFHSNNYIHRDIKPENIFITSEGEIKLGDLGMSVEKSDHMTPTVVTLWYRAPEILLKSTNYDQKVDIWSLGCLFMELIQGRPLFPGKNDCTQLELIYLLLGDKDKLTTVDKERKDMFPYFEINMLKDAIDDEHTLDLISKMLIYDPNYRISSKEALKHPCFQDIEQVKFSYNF

COc1ccc2nccc([C@@H](O)CN3CCC(NCc4ccc5c(c4)OCCO5)CC3)c2c1
inactive: inhibition [2] 9% | inhibition [3] -4% | outcome [5] | outcome [6] | outcome [7] | outcome [8]
active: growth inhibition [1] 92% | growth inhibition [4] 101%

O=C(NCCc1cccc(F)c1)c1cc(Br)cc(N2CCN(c3ccncc3)CC2)c1
active: growth inhibition [1] 86% | growth inhibition [4] 100%
inactive: inhibition [2] 34% | inhibition [3] 0% | outcome [5] | outcome [6] | outcome [7] | outcome [8]

CN(C)C(=S)N=Nc1c(O)[nH]c2ccc(OC(F)(F)F)cc12
active: growth inhibition [1] 52% | growth inhibition [4] 93%
inactive: inhibition [2] 36% | inhibition [3] 3% | outcome [5] | outcome [6] | outcome [7] | outcome [8]

COc1ccc(CNC2CCN(C)CC2)cc1-c1ccc(S(=O)(=O)NCc2ccccc2)s1
inactive: inhibition [3] 0% | outcome [5] | outcome [6] | outcome [7] | outcome [8]
active: growth inhibition [1] 101% | inhibition [2] 62% | growth inhibition [4] 101%

O=C(NC1CC1)c1cnc(N2CCN(Cc3c(F)cccc3Cl)CC2)c(Cl)c1
active: growth inhibition [1] 93% | growth inhibition [4] 93%
inactive: inhibition [2] 0% | inhibition [3] -2% | outcome [5] | outcome [6] | outcome [7] | outcome [8]

COc1ccc(NC(=O)CCNc2cc(C)nc(NCCc3ccccc3)n2)cc1
active: growth inhibition [4] 85%
inactive: growth inhibition [1] 0% | inhibition [2] 3% | inhibition [3] -2% | outcome [5] | outcome [6] | outcome [7] | outcome [8]

O=C(N[C@@H](CC1CCCCC1)C(=O)NCCN1CCCCC1)c1ccc(O)c(-c2ccc(Cl)c(Cl)c2)c1
active: growth inhibition [1] 99% | growth inhibition [4] 97%
inactive: inhibition [2] 14% | inhibition [3] -6% | outcome [5] | outcome [6] | outcome [7] | outcome [8]

CC(C)Nc1nc(NCCc2cnc[nH]2)nc(NCc2ccc(Cl)c(Cl)c2)n1
active: growth inhibition [4] 88%
inactive: growth inhibition [1] -1% | inhibition [2] -3% | inhibition [3] 7% | outcome [5] | outcome [6] | outcome [7] | outcome [8]

CC(=O)c1cccc(S(=O)(=O)NCCCNc2nc3cc(C)cc(C)c3cc2C#N)c1
inactive: inhibition [2] 11% | inhibition [3] 1% | outcome [5] | outcome [6] | outcome [7] | outcome [8]
active: growth inhibition [1] 75% | growth inhibition [4] 95%

COCCCNC(=O)[C@H]1CNCCN1C(=O)c1ccccc1
inactive: inhibition [3] -2% | outcome [5] | outcome [6] | outcome [7] | outcome [8]
active: growth inhibition [1] 95% | inhibition [2] 53% | growth inhibition [4] 97%

Cc1ccc(Nc2ccnc3cc(-c4nccs4)ccc23)cc1C(O)c1ccccc1 (stereo not given)
active: growth inhibition [1] 83% | growth inhibition [4] 85%
inactive: inhibition [2] 23% | inhibition [3] -8% | outcome [5] | outcome [6] | outcome [7] | outcome [8]

CCCNC(=O)c1cncc(-c2ccc(CNCCCc3ccccc3)cc2)c1
active: growth inhibition [4] 101%
inactive: growth inhibition [1] 29% | inhibition [2] -13% | inhibition [3] 0% | outcome [5] | outcome [6] | outcome [7] | outcome [8]

COc1cc2ccccc2cc1CCNCCCCNCCc1cc2ccccc2cc1OC
active: inhibition [2] 100% | growth inhibition [4] 99%
inactive: growth inhibition [1] 38% | inhibition [3] 2% | outcome [5] | outcome [6] | outcome [7] | outcome [8]

Cc1ccccc1C1CCN(C2CCC(NC(=O)c3cc(-c4ccccc4)oc3C)CC2)CC1 (stereo not given)
active: growth inhibition [4] 100%
inactive: growth inhibition [1] 32% | inhibition [2] 46% | inhibition [3] 0% | outcome [5] | outcome [6] | outcome [7] | outcome [8]

CC(C)C[C@H](NC(=O)c1cc(-c2ccc(F)cc2)no1)C(=O)O (tested in a mixture with another compound)
inactive: growth inhibition [1] 4% | inhibition [2] 7% | inhibition [3] -2% | outcome [5] | outcome [6] | outcome [7] | outcome [8]
active: growth inhibition [4] 82%

COc1ccc(NC(=O)c2ccc3cc4ccccc4cc3c2)cc1N1CCN(C)CC1
inactive: growth inhibition [1] 29% | inhibition [2] 38% | inhibition [3] 1% | outcome [5] | outcome [6] | outcome [7] | outcome [8]
active: growth inhibition [4] 86%

Cc1cccc2[nH]c(-c3cccc(-c4ccc(NC(=O)NCc5cccc(F)c5)cc4)c3)nc12
active: growth inhibition [1] 83% | growth inhibition [4] 101%
inactive: inhibition [2] 40% | inhibition [3] -4% | outcome [5] | outcome [6] | outcome [7] | outcome [8]

Cc1[nH]cnc1CSCCNC(N)=NCCCCCCCCN=C(N)NCCSCc1nc[nH]c1C
active: growth inhibition [1] 95% | growth inhibition [4] 96%
inactive: inhibition [2] 24% | inhibition [3] -10% | outcome [5] | outcome [6] | outcome [7] | outcome [8]

Cc1[nH]c2ccccc2c1C(=O)C(C)Sc1n[nH]c(-c2ccccc2Br)n1 (stereo not given)
active: growth inhibition [1] 100% | growth inhibition [4] 101%
inactive: inhibition [2] -7% | inhibition [3] -3% | outcome [5] | outcome [6] | outcome [7] | outcome [8]

CCC(C)(C)c1ccc(N2C(N)=NC(N)=NC2(C)C)cc1
inactive: growth inhibition [1] 4% | inhibition [2] 40% | inhibition [3] -1% | outcome [5] | outcome [6] | outcome [7] | outcome [8]
active: growth inhibition [4] 91%

O=C(NCCNc1ccnc(Nc2ccc(F)cc2)n1)c1cc2ccccc2s1
active: growth inhibition [4] 99%
inactive: growth inhibition [1] 34% | inhibition [2] -1% | inhibition [3] -11% | outcome [5] | outcome [6] | outcome [7] | outcome [8]

CO/C(=C\C=C\c1cc2cc(Cl)c(Cl)cc2[nH]1)C(=O)Nc1ccc(NCCN(C)C)nc1
active: growth inhibition [1] 56% | growth inhibition [4] 93%
inactive: inhibition [2] 27% | inhibition [3] -1% | outcome [5] | outcome [6] | outcome [7] | outcome [8]

O=C(Nc1ccc(CN2CCCCC2)cc1)c1ccc(COc2ccc([N+](=O)[O-])cc2)o1
active: growth inhibition [4] 86%
inactive: growth inhibition [1] -3% | inhibition [2] 12% | inhibition [3] -1% | outcome [5] | outcome [6] | outcome [7] | outcome [8]

COc1cc2ccccc2c(OC)c1CNCCCCCCNCc1c(OC)cc2ccccc2c1OC
active: growth inhibition [1] 91% | inhibition [2] 100% | growth inhibition [4] 93%
inactive: inhibition [3] 0% | outcome [5] | outcome [6] | outcome [7] | outcome [8]

CN1CCC(C(=O)Nc2ccc(-c3ccc(-c4nc5ccc(C(F)(F)F)cc5[nH]4)s3)cc2)CC1
active: growth inhibition [1] 95% | inhibition [2] 53% | growth inhibition [4] 101%
inactive: inhibition [3] 4% | outcome [5] | outcome [6] | outcome [7] | outcome [8]

Cc1c(S(=O)(=O)Nc2ccc3ccn(CCN(C)C)c3c2)sc2ccc(Cl)cc12
active: growth inhibition [1] 94% | growth inhibition [4] 98%
inactive: inhibition [2] 15% | inhibition [3] 0% | outcome [5] | outcome [6] | outcome [7] | outcome [8]

O=C(Cc1cnc[nH]1)Nc1cccc(-c2cccc(-c3nc4ccccc4[nH]3)c2)c1
active: growth inhibition [1] 60% | growth inhibition [4] 97%
inactive: inhibition [2] 24% | inhibition [3] -2% | outcome [5] | outcome [6] | outcome [7] | outcome [8]

Cc1cc(NC(=O)Nc2cccc(Cl)c2Cl)c2ccccc2n1
active: growth inhibition [4] 96%
inactive: growth inhibition [1] 25% | inhibition [2] -5% | inhibition [3] 1% | outcome [5] | outcome [6] | outcome [7] | outcome [8]

Cc1cc(NC(=O)c2cccs2)ccc1OC1CCN(Cc2ccc(F)cc2)CC1
inactive: inhibition [2] 7% | inhibition [3] -1% | outcome [5] | outcome [6] | outcome [7] | outcome [8]
active: growth inhibition [1] 92% | growth inhibition [4] 94%

COc1ccc(-c2cc3nc4c(c(NCCCn5ccnc5)n3n2)CCCC4)cc1
inactive: inhibition [2] 5% | inhibition [3] -2% | outcome [5] | outcome [6] | outcome [7] | outcome [8]
active: growth inhibition [1] 74% | growth inhibition [4] 95%

OC(CNc1ccnc(Nc2cccc(Cl)c2)n1)c1cccc(F)c1 (stereo not given)
inactive: growth inhibition [1] 29% | inhibition [2] 16% | inhibition [3] 3% | outcome [5] | outcome [6] | outcome [7] | outcome [8]
active: growth inhibition [4] 90%

CC(C)N1CCC(N(Cc2ccc(-c3ccc(C(F)(F)F)cc3)cc2)C(=O)Cn2c(CCc3cccc(F)c3F)cc(=O)c3cn(C)nc32)CC1
active: growth inhibition [1] 78% | inhibition [2] 100% | growth inhibition [4] 89%
inactive: inhibition [3] 6% | outcome [5] | outcome [6] | outcome [7] | outcome [8]

COc1cc(F)c2ncc(Cl)c(CCN3CCC(NCc4ccc5c(n4)NC(=O)CS5)CC3)c2c1
active: growth inhibition [4] 99%
inactive: growth inhibition [1] 41% | inhibition [2] 18% | inhibition [3] 3% | outcome [5] | outcome [6] | outcome [7] | outcome [8]

COc1ccc(Cl)cc1N1CCN(CCCNC(=O)c2ccc(-c3nc4cc(Cl)c(F)cc4[nH]3)s2)CC1
inactive: inhibition [2] 12% | inhibition [3] 4% | outcome [5] | outcome [6] | outcome [7] | outcome [8]
active: growth inhibition [1] 98% | growth inhibition [4] 101%

CCc1sc(-c2ccc(C(C)(C)C)cc2)nc1C(=O)NCCCN1CCCC1=O
inactive: inhibition [2] 0% | inhibition [3] -5% | outcome [5] | outcome [6] | outcome [7] | outcome [8]
active: growth inhibition [1] 69% | growth inhibition [4] 84%

CCCCCCCN1CC[C@@H](C[C@H](N)Cc2ccnc3ccc(OC)cc23)[C@@H](CC)C1
inactive: inhibition [2] 33% | inhibition [3] -2% | outcome [5] | outcome [6] | outcome [7] | outcome [8]
active: growth inhibition [1] 51% | growth inhibition [4] 91%

CC(C)CN(c1nc(C(=O)NNC(=O)[C@H](CC2CC2)NC(=O)c2cc3cc(OCCN(C)C)ccc3o2)cs1)C1CC1
inactive: inhibition [2] -5% | inhibition [3] -4% | outcome [5] | outcome [6] | outcome [7] | outcome [8]
active: growth inhibition [1] 97% | growth inhibition [4] 87%

Cc1cc(Nc2ccccc2)nc(Nc2ccccc2C)n1
active: growth inhibition [4] 85%
inactive: growth inhibition [1] 27% | inhibition [2] 8% | inhibition [3] 5% | outcome [5] | outcome [6] | outcome [7] | outcome [8]

FC(F)(F)COc1ccc(CCNCCCCNCCc2ccc(OCC(F)(F)F)c3ccccc23)c2ccccc12
inactive: inhibition [3] 4% | outcome [5] | outcome [6] | outcome [7] | outcome [8]
active: growth inhibition [1] 70% | inhibition [2] 100% | growth inhibition [4] 99%

COc1ccc(C#Cc2ccc(-c3c(C)[nH]c(C)c(Cl)c3=O)cc2)cc1
active: growth inhibition [1] 97% | growth inhibition [4] 97%
inactive: inhibition [2] -6% | inhibition [3] 2% | outcome [5] | outcome [6] | outcome [7] | outcome [8]

Source: PubChem BioAssay
